Several values for one entry are separate records, joined by “and”; a condition that tells them apart may be missing. Equal values may be shown once. Values without a mark were called inactive. Activity calls are given as the source filed them.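 The calls were made as follows: active = inhibition reaching about 16% in any single replicate (limit read from the data); inactive = the rest.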

Usually inhibition stands for the relative decrease from the control value, in per cent.

For this assay, the target named is Hexokinase HKDC1 (Homo sapiens) (UniProt Q2TB90). As to the kind of experiment: compounds lowering human HKDC1 activity – biochemical, single concentration, confirmation (AID 504710). Conditions: recombinant HKDC1, G6PDH/diaphorase/resazurin fluorescence; at 20 µM; active compounds read high.
Chain of Hexokinase HKDC1 (Homo sapiens) (Q2TB90 whole entry, looked up): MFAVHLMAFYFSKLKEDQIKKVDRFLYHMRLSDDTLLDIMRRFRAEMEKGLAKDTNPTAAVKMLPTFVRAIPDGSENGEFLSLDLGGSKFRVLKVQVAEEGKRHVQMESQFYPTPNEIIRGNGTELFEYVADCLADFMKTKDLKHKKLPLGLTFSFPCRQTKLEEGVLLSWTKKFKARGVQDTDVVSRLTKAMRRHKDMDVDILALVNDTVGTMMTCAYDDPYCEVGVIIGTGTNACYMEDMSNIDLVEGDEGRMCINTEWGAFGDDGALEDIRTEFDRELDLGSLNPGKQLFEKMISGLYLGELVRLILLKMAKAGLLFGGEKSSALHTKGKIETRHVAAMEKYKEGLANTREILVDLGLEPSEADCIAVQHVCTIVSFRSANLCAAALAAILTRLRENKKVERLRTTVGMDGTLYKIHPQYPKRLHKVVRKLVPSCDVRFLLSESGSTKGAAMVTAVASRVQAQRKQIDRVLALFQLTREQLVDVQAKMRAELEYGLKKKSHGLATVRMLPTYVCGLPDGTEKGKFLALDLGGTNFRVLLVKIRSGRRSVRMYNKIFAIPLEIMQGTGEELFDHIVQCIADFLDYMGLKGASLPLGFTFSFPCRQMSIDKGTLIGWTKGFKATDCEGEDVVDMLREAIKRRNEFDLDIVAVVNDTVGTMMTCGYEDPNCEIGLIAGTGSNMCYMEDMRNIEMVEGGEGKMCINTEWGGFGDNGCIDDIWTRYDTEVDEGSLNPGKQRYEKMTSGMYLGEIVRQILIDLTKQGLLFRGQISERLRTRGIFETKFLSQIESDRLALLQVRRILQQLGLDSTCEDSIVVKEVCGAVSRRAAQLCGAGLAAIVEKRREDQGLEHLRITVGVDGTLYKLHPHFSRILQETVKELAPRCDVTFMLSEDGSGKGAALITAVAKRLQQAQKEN
For `CC(C)c1nc2oc3c(NCCO)ncnc3c2c2c1COC(C)(C)C2`, the inhibition was 66.2% (active).
The figure for `CCn1c2ccccc2c2nc3cc(S(=O)(=O)N4CCOCC4)ccc3nc21` is -47.4%.
The figure for `O=C(O)c1cc(O)c2c(c1)[C@@H]([C@H]1c3cc(C(=O)O)cc(O)c3C(=O)c3c(O[C@@H]4O[C@H](CO)[C@@H](O)[C@H](O)[C@H]4O)cccc31)c1cccc(OC3O[C@H](CO)[C@@H](O)[C@H](O)[C@H]3O)c1C2=O` (some centres not stated) is 50.9% (active); for `C=CCN1C=C2C(=O)C(C)(OC(=O)CCC(=O)OC)C(=O)C(Br)=C2C=C1c1ccc(OC)cc1` (configuration not stated) it is 57.5% (active); for `COc1ccc(-c2nc3c(c(=O)n(C)c(=O)n3C)n2CC2CC(c3ccccc3)=NO2)cc1OC` (configuration not stated) it is -32.8%.
Take `CN1c2ccc(C=O)c3c(C=O)ccc(c23)N(C)C1(C)C`: the inhibition was 61.2% (active).
The figure for `Nc1nc(-c2cccc(Br)c2)cs1` is -40.6%; for `COC1=CC(=O)c2c(ccc3ncnc(N)c23)C1=O` it is 87.6% (active).
On to `NC1=C(Br)C(=O)c2ncccc2C1=O`, for which the inhibition is 50.8% (active).
As to `Cc1ccc(S(=O)(=O)/N=C2\C=C(Nc3cccc(C(=O)O)c3)C(=O)c3ccccc32)c(C)c1`, the inhibition was 57.8% (active).
On to `O=C(CNC(=O)c1ccc2c(c1)OCCO2)N/N=C/c1ccc(O)cc1O`, for which the inhibition was 18.4% (active).
The figure for `O=C(O)c1cc(O)c2c(c1)[C@H]([C@H]1c3cc(C(=O)O)cc(O)c3C(=O)c3c(O[C@@H]4O[C@H](CO)[C@@H](O)[C@H](O)[C@H]4O)cccc31)c1cccc(OC3O[C@H](CO)[C@@H](O)[C@H](O)[C@H]3O)c1C2=O` (some centres not stated) is 52.1% (active); for `CCOc1ccccc1Nc1nnc(SCc2nnc(-c3cc(OC)c(OC)c(OC)c3)o2)s1` it is 44.7% (active); for `CSc1nc(N)nc2c1ncn2CC(=O)N[C@H](C)c1cccc2ccccc12` it is -73.5%.
Turning to `CCC(c1ccccc1)C(CC)c1cc(O)c(O)c(O)c1` (configuration not stated), the inhibition is 35.8% (active).
For the compound `Cc1oc2c(c1C(=O)c1ccc(Cl)cc1)C(=O)C(=O)c1ccccc1-2`, the inhibition was 46.1% (active).
The figure for `COc1cc(N=c2ssnc2Cl)cc(OC)c1OC` is -45.9%; for `O=C1C=C(Nc2ccccc2C(=O)O)c2ccccc2C1=O` it is 44.3% (active).
With `O=C1C=C(NCc2ccccc2)c2ccccc2C1=O`, the inhibition is 56% (active).
For the compound `O=C(CSc1nnc(CCCN2C(=O)c3cccc4cccc(c34)C2=O)n1-c1ccccc1)N1CCN(CCO)CC1`, the inhibition was 47.6% (active).
Consider `O=[N+]([O-])c1ccc(Sc2nc3ccccc3o2)c([N+](=O)[O-])c1`, for which the inhibition was 30.4% (active).
As for `CCN(CC)Cc1cc(O)c(CN(CC)CC)cc1O`, the inhibition was 41.2% (active).
The figure for `COc1cc(N=c2ssnc2Cl)c(OC)cc1Cl` is -58.8% and -56.9%.
As for `CCCCNC(=O)c1sc(=S)n2c1[nH]c(=O)c1ccc(C(=O)NCCc3ccc(OC)c(OC)c3)cc12`, the inhibition is 49.8% (active).
The figure for `O=C(NC1=C(NC2CCS(=O)(=O)C2)C(=O)c2ccccc2C1=O)c1ccccc1` (configuration not stated) is 68.9% (active); for `O=C(CN(C(=O)CCC(=O)Nc1ccccn1)c1ccc2c(c1)OCO2)NCc1ccc(F)cc1` it is 31.3% (active).
The same measure for `CC(OC(=O)c1cc(O)c2ccccc2c1O)C(=O)Nc1ccc(C(N)=O)cc1` (configuration not stated): 28.4% (active).
In the case of `COc1ccc(C(=O)c2coc3c2C(=O)C(=O)c2ccccc2-3)cc1`, the inhibition was 44.8% (active).
For the compound `Cc1cc(Oc2ccc(C(C)(C)C)cc2)nc(N2CCOCC2)n1`, the inhibition is -37%.
The figure for `COC(=O)c1ccc(CCc2cc(O)c(Br)cc2O)cc1` is 54.2% (active).
In the case of `O=C(/C=C/c1ccc(Br)cc1)NC(=S)Nc1ccc(S(=O)(=O)Nc2nccs2)cc1`, the inhibition was 39.5% (active).
For `CC(NC(=O)c1sc2cc([N+](=O)[O-])ccc2c1Cl)C(C)(C)C` (configuration not stated), the inhibition is -39.3%.
The figure for `CC(C)(C=O)C1=CC(=O)c2ccccc2C1=O` is 41.2% (active); for `Cc1oc2c(c1C(=O)c1ccccc1)C(=O)C(=O)c1ccccc1-2` it is 51.8% (active); for `CC(=O)/C(=N\Nc1ccc(Cl)cc1Cl)Sc1cccc2cccnc12` it is -44.8%.
The same measure for `O=S(=O)(NC1c2cccc3cccc(c23)C1N1CCN(CCO)CC1)c1ccccc1` (configuration not stated): -118%.
The same measure for `O=C1c2ccccc2-c2onc3ccc(Oc4ccccc4)c1c23`: 28.2% (active).

Source of the values: PubChem BioAssay AID504710 (Sanford-Burnham Center for Chemical Genomics, 2011).
